# According to PubChem BioAssay AID2314 (National Center for Advancing Translational Sciences (NCATS), 2010):
# Where “and” joins values, the source holds several entries; their conditions need not be identical. Identical values can stand only once. Screen size: about 300,000 compounds; about 37,000 (12%) were called active. This is one part of a sample in which actives are shown more often than they occur. No stated cut-off is given here; in the data, active means max response mostly above about 13% (no sharp cut-off); inactive means mostly below about 14%.
# Experiment: Cycloheximide Counterscreen for Small Molecule Inhibitors of Shiga Toxin; further: read at 38.3 µM for the half of the compounds with a filed dose; 0% is about no effect
# Conditions: cell reporter, cycloheximide protein synthesis inhibition counterscreen; hits give high values
row,Structure (SMILES),max response
1,O=C(Cc1ccccc1)Nc1ccc(C(=O)Nc2ccccc2C(=O)O)cc1,-2.41% (inactive)
2,CCOC(=O)Cc1csc(SCc2cc(=O)oc3cc(O)ccc23)n1,-1.72% (inactive)
3,O=C(COC(=O)Cn1cnc2ccccc21)Nc1cccc2c1C(=O)c1ccccc1C2=O,-4.76% (inactive)
4,O=C(Cc1ccc([N+](=O)[O-])cc1)Nc1ccc(C(=O)N2CCOCC2)cc1,-1.78% (inactive)
5,OC(c1ccc(Cl)cc1)C(CN1CCOCC1)c1ccccc1 (stereo not given),-2.76% (inactive)
6,CC(C)[C@@H]1COC(c2cccc(C3=N[C@H](C(C)C)CO3)c2)=N1,33.7% (active)
7,O=C(CC1NCCc2ccccc21)Nc1cccc(Cl)c1 (stereo not given),30.4% (active)
8,Cc1c(CCOC(=O)CC23CC4CC(CC(C)(C4)C2)C3)sc[n+]1Cc1ccc([N+](=O)[O-])cc1,-3.94% (inactive)
9,Cc1ccc(C)c(-n2cc(CN3CCN(C(=O)c4ncn[nH]4)CC3)c(-c3ccccc3)n2)c1,-1.39% (inactive)
10,CCOc1ccccc1NS(=O)(=O)c1cc2c3c(c1)C(C)C(=O)N3CCC2 (stereo not given),-3.18% (inactive)
11,O=C(Nc1ccn(Cc2ccccc2F)n1)c1ccc(COc2ccc(Cl)cc2Cl)o1,15.1% (active)
12,Cc1ccc(-c2nc3c(cnn3-c3ccccc3)c(=O)o2)cc1,-3.4% (inactive)
13,O=C(COC(=O)/C=C/c1nc2ccccc2s1)Nc1ccccc1Oc1ccccc1,-1.69% (inactive)
14,C/C(=N\Nc1ncc(Cl)cc1Cl)c1ccc(S(=O)(=O)NCc2ccco2)cc1,113% (active)
15,O=C(c1ccc(OC2CCN(C(=O)c3cccnc3)CC2)cc1)N1CCCCCC1,-1.68% (inactive)
16,O=C1/C(=C/c2cccs2)CCC1C1CCCC1 (stereo not given),29.4% (active)
17,c1ccc2c(-c3nn4nnnc4c4ccccc34)cccc2c1,8.28% (inactive)
18,CCN(CC)S(=O)(=O)c1ccc(C(=O)N2CCN(C3=NS(=O)(=O)c4ccccc43)CC2)cc1,7.96% (inactive)
19,COc1ccc(C2/C=C\CN(C(=O)c3ccc(C)cc3)C(Cc3ccccc3)C(=O)N2Cc2ccc(F)cc2)cc1 (stereo not given),2.85% (inactive)
20,Cc1cccc(-n2c(=O)c3c(C)c(C)sc3n(CC(N)=O)c2=O)c1,-0.167% (inactive)
21,CCc1nnc(NC(=O)c2nc3nccc(C)n3n2)s1,-2.71% (inactive)
22,Cc1ccc(NNC(=O)c2cccs2)cc1Cl,9.69% (inactive)
23,O=C(/C=C/c1ccc(Cl)c([N+](=O)[O-])c1)c1cccnc1,9.23% (inactive)
24,Cc1cc(/C=N/Nc2ccc([N+](=O)[O-])cn2)c(C)n1-c1cccc(C(=O)O)c1,27.7% (active)

row,Structure (SMILES),max response
1,CCOC(=O)CN(C(=O)COc1nc(C)cc(C)c1C#N)c1ccc(Cl)cc1,1.33% (inactive)
2,CC(=O)Nc1ccc(S(=O)(=O)NCC(=O)OCc2cc(=O)oc3ccc4ccccc4c23)cc1,-2.56% (inactive)
3,Cc1cccc(N2CCN(C(=O)CCS(=O)(=O)c3ccc4c(c3)NC(=O)C(C)S4)CC2)c1C (stereo not given),-1.44% (inactive)
4,Cc1ccc(S(=O)(=O)Oc2ccc(/C=N/NC(=O)c3ccncc3)cc2)cc1,6.52% (inactive)
5,Cc1ccc(C(=O)OC2CCCN(C)C2)cc1 (stereo not given),6.14% (inactive)
6,c1ccc(-c2ccc(OCCN3CCOCC3)cc2)cc1,47.6% (active)
7,COc1ccc(S(=O)(=O)NC(C)C(=O)N2CCCCCC2)cc1 (stereo not given),-0.827% (inactive)
8,COc1ccc(C(=O)CSc2nnnn2C)c(OC)c1,-3.16% (inactive)
9,NC(=O)c1ccccc1NC(=O)c1ccccc1F,14.9% (inactive)
10,CCS(=O)(=O)N1Cc2ccccc2CC1C(=O)Nc1nc2ccc(F)cc2s1 (stereo not given),77.8% (active)
11,CN1C2CCC1CC(NC(=O)c1ccc([N+](=O)[O-])cc1)C2 (stereo not given),-3.99% (inactive)
12,CCC(C)NC(=O)c1ccc(N2CCC3(CC2)OCCO3)c([N+](=O)[O-])c1 (stereo not given),20% (active)
13,COc1ccccc1N(CC(=O)NC1CCCC1)C(=O)C1(C)CC(=O)N=C2C=CC(C)=CN21 (stereo not given),-3.56% (inactive)
14,COc1ccc(N(CC(=O)Nc2cccc3ccccc23)S(C)(=O)=O)c(OC)c1,-1.55% (inactive)
15,CC(Oc1ccccc1)C(=O)Nc1c2c(nn1-c1ccccc1)CS(=O)C2 (stereo not given),-2.14% (inactive)
16,CCOC(=O)c1ccc(NC(=O)Cc2cccs2)cc1,33% (active)
17,Cc1ccc2c(c1)c1ncnc(N3CCc4ccccc4C3)c1n2C,42.1% (active)
18,C=C(C)CNC(=S)/N=c1\scc(C)n1CC,10.1% (inactive)
19,CCOc1ccc2nc(NCCNC(=O)C(C)(C)C)c(C)cc2c1,3.67% (inactive)
20,Oc1ccccc1N1CCN(C(=S)NCc2ccccc2)CC1,31.8% (active)
21,O=C(CN1C(=O)S/C(=C\c2ccccc2F)C1=O)NCCCn1ccnc1,-0.628% (inactive)
22,O=C(N/N=C/c1cccnc1)c1ccc(NC(=O)c2ccc(F)cc2)cc1,-1.26% (inactive)
23,Cc1cccn2c(=O)c(/C=C(\C#N)C(N)=O)c(N3CCCCCC3)nc12,12.8% (inactive)
24,Cc1cc(NC(=O)CSc2nc3cc(Cl)ccc3c(=O)n2Cc2ccco2)no1,1.42% (inactive)

row,Structure (SMILES),max response
1,COc1ccc(S(=O)(=O)NCCCCOc2ccc(Cl)cc2)cc1,-3.02% (inactive)
2,CCN1C(=NCCc2cccnc2)N[C@@H](c2ccccc2)[C@H](C(=O)OC)[C@H]1C,3.2% (inactive) and 1.95% (inactive)
3,O=C(NCc1ccccn1)c1ccc2nc(-c3ccco3)c(-c3ccco3)nc2c1,0.719% (inactive)
4,COc1ccc(S(=O)(=O)Nc2cccc3cccnc23)c(N)c1,23.5% (inactive)
5,COc1ccc(OCc2cc(C(=O)NCC3(C)COC3)no2)c(Cl)c1,40.1% (active)
6,Cc1nnsc1C(=O)N/N=C/c1ccccc1Cl,-0.513% (inactive)
7,COCCNc1nc(N)c([N+](=O)[O-])c(N2CCCCCC2)n1,3.03% (inactive)
8,O=C(COc1ccc2oc3c(c2c1)CCCC3)Nc1ccccn1,28.6% (active)
9,COc1ccc(C2(O)C(=O)Nc3ccccc32)cc1 (stereo not given),-3.25% (inactive)
10,COc1ccc(C)cc1-n1nnnc1SCC(=O)c1cc(C)n(Cc2ccco2)c1C,27.1% (inactive)
11,O=C1c2ccccc2NC(c2ccc(-c3cccc(Cl)c3)o2)N1O (stereo not given),38.7% (active)
12,Cc1cccc(NC(=O)c2ccc(COc3ccccc3[N+](=O)[O-])o2)n1,9.42% (inactive)
13,Cc1c(Cc2ccccc2)c(=O)oc2cc(OCC(N)=O)ccc12,1.87% (inactive)
14,CCn1cc(/C=C2/SC(=S)NC2=O)c(C)n1,2.94% (inactive)
15,CCC1CCCCN1C(=O)CSc1nc(C)cc(C)n1 (stereo not given),0.953% (inactive)
16,Cc1cccc(NC(=O)c2cc([N+](=O)[O-])ccc2N2CCN(C)CC2)c1,-4.47% (inactive)
17,CC1=NN(C(N)=S)C(=O)C1N=Nc1cc(Cl)ccc1Cl (stereo not given),4.61% (inactive)
18,Cc1cc(Cl)nc(NC(=O)Nc2cccc(Cl)c2)n1,19.5% (active)
19,CC(=O)[C@@]12O[C@@H]1C[C@H]1[C@@H]3CC[C@H]4C[C@@H](O)CC[C@]4(C)[C@H]3CC[C@@]12C,-5.5% (inactive)
20,Cn1c(=O)c2c(ncn2CC(COCc2ccccc2Cl)OCc2ccccc2Cl)n(C)c1=O (stereo not given),-1.13% (inactive)
21,CCOC(=O)[C@@H]1[C@H]2COc3cc(OC)ccc3[C@H]2N2C(=O)N(c3ccc(F)cc3)C(=O)[C@]12C,0.485% (inactive)
22,CCOc1ccccc1/C=N/Nc1nc2ccccc2o1,11.2% (active)
23,CC1(C)NC(=O)N(CC(=O)Nc2cc(C(F)(F)F)cc(C(F)(F)F)c2)C1=O,-1.59% (inactive)
24,COc1ccc(NC(=O)CCCC2CCCCC2)c(OC)c1,31.1% (active)

row,Structure (SMILES),max response
1,CC(C)c1nc2ccc(C(=O)O)cc2[nH]1,7.51% (inactive)
2,C/C=C(/C)C(=O)O[C@@H]1c2cc3c(c4c2[C@@]2(CO4)C(=O)C(OC)=C(OC)C=C2C[C@@H](C)[C@H]1C)OCO3,-1.03% (inactive)
3,CC(C)Oc1ccc(C(CC(=O)N2CCOCC2)C(C)C)cc1 (stereo not given),0.501% (inactive)
4,CC1=NN(c2ccc(Cl)c(C(=O)O)c2)C(=O)/C1=C/c1ccc(-c2ccccc2[N+](=O)[O-])o1,-3.39% (inactive)
5,CCc1nn(CCCC(=O)NCc2ccc(C)cc2)c(=O)c2cc3occc3n12,9.5% (inactive)
6,O=C(NCc1ccco1)C1(c2ccc(Cl)cc2)CCCC1,-3.56% (inactive)
7,CCOC(=O)C1C(c2ccc(O)cc2)NC(=O)NC1(O)C(F)(F)F (stereo not given),-1.88% (inactive)
8,Cc1ccc(NC(=O)c2cccnc2C(=O)Nc2ccc(C)cc2)cc1,-2.58% (inactive)
9,CCc1cccc(NC(=O)CCNS(=O)(=O)c2cccc3nonc23)c1,-2.33% (inactive)
10,O=C(NCCc1ccccn1)c1cccnc1Oc1ccc(Cl)cc1,0.291% (inactive)
11,Cc1cccc(NC(=O)CN2CCCN(S(=O)(=O)c3ccc(Br)s3)CC2)c1,19.9% (inactive)
12,CCCCCC(=O)Nc1ccc(C(=O)N/N=C/c2ccc([N+](=O)[O-])cc2)cc1,-2.53% (inactive)
13,CS(=O)(=O)N(CC(=O)N/N=C/c1ccccn1)c1ccc(Oc2ccccc2)cc1,8.35% (inactive)
14,CCn1cc(C(=O)Nc2cc(C)ccc2C)c(=O)c2ccc(C)nc21,7.8% (inactive)
15,COc1ccc(C[C@H]2CN3C(=NC[C@H]3C)N2CCNC(=O)CCC2CCCCC2)cc1,5.31% (inactive)
16,CC(O)C(NS(=O)(=O)c1ccc(Cl)cc1)C(=O)OCc1cc([N+](=O)[O-])cc2c1OCOC2 (stereo not given),-0.904% (inactive)
17,CN1CCN(CCCCOc2cccc3ccccc23)CC1,2.51% (inactive)
18,COc1cccc(NC(=S)NCc2ccccn2)c1,72.3% (active)
19,Nc1cc(N)nc(SCc2cccc(F)c2)n1,45.9% (active)
20,CCCc1cc(=O)[nH]c(SCC(=O)c2cc(C)n(CCC)c2C)n1,7.55% (inactive)
21,CCc1nc2nc(C)c(NS(=O)(=O)c3ccc4c(c3)CCCC4)c(=O)n2[nH]1,1.61% (inactive)
22,COc1ccc(C(=O)NCc2nnc(SCCOc3ccccc3)n2C)cc1,-1.69% (inactive)
23,O=C(CN1CCN(S(=O)(=O)c2ccc(Cl)s2)CC1)NCc1ccc(Cl)cc1,30.7% (active)
